Experiment [1] in a line: liver-stage malaria parasite load reduction – cell-based, known kinase inhibitor set, luminescence, hepatoma host viability (AID 624392).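 Further: infected cells incubated roughly two days before readout.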 The settings on record: Plasmodium liver stage in hepatoma cells, luciferase luminescence, concentration not given here; liver cell % of control: measured here: host liver cell viability; parasite % of control: stronger effect = lower value.
Experiment [2] is described as follows: altered dexamethasone sensitivity, NF-kB reporter, cell-based, luciferase, IL-1B stimulus (AID 624486).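 On percent of negative control (+Dex): 100% = mean signal of vehicle control wells on the plate.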 The settings on record: IL-1B + dexamethasone, luminescence; percent of negative control (+Dex): actives lie on both sides, concentration not given here; z-score: measured here: IL-1B alone, no Dex.
The nature of experiment [3]: C. elegans survival during P. aeruginosa infection – whole organism (AID 651566).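 Further: tested at 14 µM; sign flipped so higher z means a lower ratio.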 The settings on record: C. elegans killed by P. aeruginosa, survival ratio.
Experiment [4] in a line: pro-inflammatory signaling induction in mouse macrophages – cell-based, murine, luminescence (AID 652131). The settings on record: murine macrophage pro-inflammatory reporter, stronger effect = higher value.
Experiment [5] concerns the target Cellular tumor antigen p53 (Homo sapiens) (UniProt P04637). Nature of the experiment: GFP-p53 level modulators in HPV16+ cells – imaging, known kinase inhibitor set, EGFP/DsRed ratio (AID 1053116).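 Further: cells exposed to compounds for 24 h at 37 °C before reading.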 The settings on record: GFP-p53 stability, stronger effect = higher value; EGFP object count: measured here: GFP-p53 positive objects count.
Experiment [6] is described as follows: inducers of IRF3 signaling, differentiated THP-1 – cell-based, PMA-stimulated THP-1, luminescence (AID 1053176). The settings on record: PMA-differentiated THP-1, IRF3 reporter luminescence; stronger effect = higher value.
Experiment [7] in a line: viability loss in pontine glioma line – cell-based, SU-DIPG-XVII, MIPE5.0, CellTiter-Glo, qHTS, dose response (AID 1347060; cut-off not given, nearly all actives have AC50 up to about 26 µM;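 further: cells exposed to compound for 48 hours before viability readout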). The settings on record: CellTiter-Glo ATP luminescence.
A short description of experiment [8]: viability loss in pontine glioma line – cell-based, JHH-DIPG-1, MIPE4.0, CellTiter-Glo, qHTS, dose response (AID 1347062; cut-off not given, nearly all actives have AC50 up to about 27 µM). The settings on record: JHH-DIPG-1 viability, CellTiter-Glo ATP luminescence. On the technique in general: Cellular ATP, detected with luciferase, serves as a proxy for viable cell number.
A short description of experiment [9]: viability loss in pontine glioma line – cell-based, SU-DIPG-IV, MIPE4.0, CellTiter-Glo, qHTS, dose response (AID 1347063; cut-off not given, nearly all actives have AC50 up to about 30 µM;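 further: compound exposure lasted 48 hours before the viability readout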). The following applies: CellTiter-Glo ATP luminescence.
A short description of experiment [10]: viability loss in pontine glioma line – cell-based, SU-DIPG-XXV, MIPE5.0, CellTiter-Glo, qHTS, dose response (AID 1347065; cut-off not given, nearly all actives have AC50 up to about 26 µM;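 further: cells exposed to compound for 48 hours before ATP readout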). The following applies: CellTiter-Glo ATP luminescence.
Experiment [11] in a line: growth inhibition of DIPG cells – cell-based, MIPE4.0 library, CellTiter-Glo luminescence, qHTS (AID 1347066; cut-off not given, nearly all actives have AC50 up to about 30 µM;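 further: cells exposed to compound for 48 hours before readout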). The settings on record: SU-DIPG-VI viability, CellTiter-Glo ATP luminescence.
A short description of experiment [12]: growth inhibition of DIPG cells – cell-based, MIPE5.0 library, qHTS (AID 1347068; cut-off not given, nearly all actives have IC50 up to about 30 µM). The settings on record: SU-DIPG-XXV viability.
Experiment [13] can be described thus: MELAS cybrid and Rieske KO viability enhancers – cell-based, MELAS cybrids, Rieske KO mouse fibroblasts, CellTiter-Glo, primary screen (AID 1508586;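 active means mean z-score across replicates of 1.96 or higher in either the MELAS or the Rieske mutant cell line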;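 further: z relative to plate mean and SD of compound and empty wells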). The settings on record: low glucose.
Experiment [14] can be described thus: P. berghei load reduction in hepatocytes – cell-based, HepG2, luciferase luminescence, HepG2 viability, primary screen (AID 624349; in the data active means parasite load remaining mostly below about 12%, no sharp cut-off; inactive means mostly above about 10%;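 further: 100% = mean of DMSO negative control wells on the same plate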). The following applies: P. berghei liver stage in HepG2, luciferase luminescence, concentration not given here; parasite load remaining: stronger effect = lower value; viability: measured here: HepG2 viability without parasites.
Experiment [15] can be described thus: viability loss with induced miR-34 in A549 – imaging, A549 dox-inducible miR-34, nuclei and caspase counts, primary screen (AID 1347080;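 active means compounds whose cell count with miR-34 switched on is under 0.7 times the count with it off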). The settings on record: A549 miR-34 inducible, Hoechst nuclei count, 48 h.
The mark [16] stands for this setting: MELAS cybrid survival, CellTiter-Glo 48 h, stronger effect = higher value.
Where [17] appears, read: Rieske KO mouse fibroblast survival, CellTiter-Glo 72 h.

This note sets out measurements from PubChem BioAssay.

Results filed as inconclusive are left out. The source made the active and inactive calls. Unless noted, how the calls were made is not given here.

Chain of Cellular tumor antigen p53 (Homo sapiens) (P04637 whole entry, looked up): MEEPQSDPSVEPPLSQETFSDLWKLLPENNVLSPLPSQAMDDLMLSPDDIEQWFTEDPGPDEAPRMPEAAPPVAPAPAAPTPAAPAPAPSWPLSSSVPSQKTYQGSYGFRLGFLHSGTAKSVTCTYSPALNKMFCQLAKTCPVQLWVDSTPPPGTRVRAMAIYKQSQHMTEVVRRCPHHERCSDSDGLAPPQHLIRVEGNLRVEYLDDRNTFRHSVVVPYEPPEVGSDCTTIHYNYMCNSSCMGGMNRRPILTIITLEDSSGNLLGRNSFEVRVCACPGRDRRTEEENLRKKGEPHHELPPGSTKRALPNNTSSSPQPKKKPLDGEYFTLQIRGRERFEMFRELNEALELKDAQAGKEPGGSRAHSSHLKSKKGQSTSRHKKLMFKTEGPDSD

As for `Cn1cc(/C=C2\C(=O)Nc3cccnc32)c2ccccc21`, the liver cell % of control in experiment [1] was found to be 210%. Further, the parasite % of control in [1] is 18.2% (inactive). For the same compound, the percent of negative control (+Dex) in experiment [2] was 92.5% (inactive). Moreover, the z-score is 0.27 in [2]; 0.915 (inactive) in [3]; 5.16 (inactive) in experiment [4]; 0.351 (inactive) in experiment [13] (setting [16]); -0.515 in experiment [13] (setting [17]). Moreover, the EGFP object count in [5] turned out to be 4. Further, the EGFP/DsRed ratio in experiment [5] is 0.0768 (inactive). Besides, the fraction signal in experiment [6] is -0.0095 (inactive). Besides, the AC50 in experiment [7] was 8.33 µM (active); in experiment [10] it was 9.34 µM (active). The compound was called inactive in experiment [8], in experiment [9], in [11] and in experiment [12].

The compound `Cc1ccc(O)cc1Nc1ccnc2ccc(S(C)(=O)=O)cc12` showed a liver cell % of control in experiment [1] of 79.8%. Further, the parasite % of control in experiment [1] was 60.9% (inactive). In experiment [2], the percent of negative control (+Dex) is 60.5% (inactive). The z-score in experiment [2] was -3.46; in experiment [3], 0.285 (inactive); in [4] it was 0.671 (inactive); in experiment [13] (setting [16]), -0.116; in experiment [13] (setting [17]), 3.87. The EGFP object count in experiment [5] turned out to be 3. Also, the EGFP/DsRed ratio in experiment [5] is 0.0595 (inactive). Also, the fraction signal in experiment [6] is -0.007 (inactive).

In the case of `CC(C)c1ccc(Nc2nccc(-c3cnn4ncccc34)n2)cc1`, the liver cell % of control in [1] turned out to be 146%. Besides, the parasite % of control in [1] is 13.9% (active). Besides, in experiment [2], the percent of negative control (+Dex) was 12.5% (active). Also, the z-score in experiment [2] was -8.57; in experiment [3], 0.07 (inactive); in [4] it was -1.83 (inactive); in experiment [13] (setting [16]) it was 0.723 (inactive); in experiment [13] (setting [17]), -0.0455. Also, in experiment [5], the EGFP object count was 3.5. Moreover, in [5], the EGFP/DsRed ratio was 0.181 (inactive). For the same compound, the fraction signal in experiment [6] is -0.005 (inactive).

`NC(=O)c1ccc2c(-c3ccnc(NCCCO)n3)c(-c3ccc(F)cc3)nn2c1` registered a liver cell % of control in experiment [1] of 85.3%. In addition, the parasite % of control in experiment [1] is 58.4% (inactive). Further, in experiment [2], the percent of negative control (+Dex) is 106% (inactive). In addition, the z-score is 0.705 in experiment [2]; -0.18 (inactive) in experiment [3]; 0.119 (inactive) in experiment [4]; -0.11 (inactive) in [13] (setting [16]); -0.24 in experiment [13] (setting [17]). The EGFP object count in experiment [5] was found to be 4. Besides, the EGFP/DsRed ratio in experiment [5] was 0.0827 (inactive). Further, the fraction signal in experiment [6] was 0.003 (inactive).

In [1], `Cc1ccc(-c2cc3c(NC(=O)C4CC4)ncnc3o2)cc1` registered a liver cell % of control of 108%. Also, the parasite % of control in [1] was 92.7% (inactive). For the same compound, in experiment [2], the percent of negative control (+Dex) was 83.5% (inactive). The z-score in experiment [2] is -0.295; in experiment [3], -0.475 (inactive); in [4], -0.06 (inactive); in [13] (setting [16]) it was -0.119 (inactive); in experiment [13] (setting [17]), 0.346. In addition, the EGFP object count in [5] amounted to 4.5. The EGFP/DsRed ratio in experiment [5] is 0.0878 (inactive). In addition, the fraction signal in experiment [6] is -0.004 (inactive).

Regarding `CN1C(=O)C(c2c[nH]c3ccccc23)=C(c2c[nH]c3ccccc23)C1=O`, in experiment [14], the parasite load remaining was 34.8% (inactive) and the viability was determined as 125%. In experiment [1], the liver cell % of control turned out to be 87.4% and the parasite % of control is 30.7% (inactive). In [2], the percent of negative control (+Dex) was 96.5% (inactive) and the z-score was -0.615. For the same compound, in experiment [5], the EGFP object count is 3 and the EGFP/DsRed ratio is 0.0517 (inactive). The fraction signal in experiment [6] is -0.0095 (inactive). For the same compound, in experiment [15] (stronger effect = lower value, cell number ratio, induced over uninduced), the fold change was 0.868 (inactive). Further, the fold change in experiment [15] (measured here: relative caspase fold change +Dox/-Dox) was found to be 1.05. In experiment [15] (measured here: total cells with miR-34 induction, stronger effect = lower value), the cell count worked out at 5070. In [15] (measured here: total cells without miR-34 induction), this compound showed a cell count of 5840.

In turn, `NS(=O)(=O)c1ccc(NC2CC(c3ccc(O)c(F)c3)NN2)cc1` (stereo not given) returned a liver cell % of control in [1] of 113%. In addition, in experiment [1], the parasite % of control was 139% (inactive). The percent of negative control (+Dex) in experiment [2] is 94.5% (inactive). Further, the z-score in [2] is -0.075; in experiment [3], -1.04 (inactive); in [4] it was -0.229 (inactive); in [13] (setting [16]) it was -0.752 (inactive); in [13] (setting [17]), -0.137. For the same compound, in experiment [5], the EGFP object count was 2.5. The EGFP/DsRed ratio in experiment [5] was 0.101 (inactive). Further, the fraction signal in [6] was 0.0025 (inactive).

What is called AC50 is the concentration at which the activity in the assay is half-maximal. One may read the viability as a read-out of living cells in per cent, often relative to untreated cells.
